Cdc25B block: inhibitors of Cdc25B phosphatase catalytic domain, primary screen, biochemical, OMFP fluorescence | inhibition, %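 (compounds tested at 10 µM final in the well)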 | recombinant Cdc25B, OMFP fluorescence Ex485/Em525 | M-phase inducer phosphatase 2 (Homo sapiens), P30305 | 65,000 tested, 0.1% active | AID 368, 2006; in the data active = inhibition above about 50%
CatL block: inhibitors of human cathepsin L, biochemical. 58,000 tested, 0.17% active. inhibition, %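 (tested at 10 µM)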. purified cathepsin L, fluorogenic substrate, fluorescence; in the data active = inhibition above about 45%;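 note: 0% = enzyme with no compound and 100% = no enzyme blank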
CatB block: human cathepsin B inhibitors, primary screen, biochemical, fluorogenic substrate | inhibition, %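 (tested at 10 µM)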 | 63,000 tested, 0.1% active | purified cathepsin B, fluorescence | AID 453, 2006 | P07858; in the data active = inhibition above about 21%;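 note: 0% = enzyme with no compound and 100% = no enzyme blank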
CatS block: inhibitors of human cathepsin S, biochemical, compound mixtures | recombinant cathepsin S, AMC dipeptide fluorescence, pooled mixtures | inhibition, %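 (tested at 5 µM per compound within 10-compound mixtures)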 | 62,000 tested, 0.06% active; in the data active = inhibition above about 32%, passing the limit was not always enough;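 note: 0% = enzyme without compound and 100% = blank without enzyme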
Target sequence (P25774 115-331 limits assumed): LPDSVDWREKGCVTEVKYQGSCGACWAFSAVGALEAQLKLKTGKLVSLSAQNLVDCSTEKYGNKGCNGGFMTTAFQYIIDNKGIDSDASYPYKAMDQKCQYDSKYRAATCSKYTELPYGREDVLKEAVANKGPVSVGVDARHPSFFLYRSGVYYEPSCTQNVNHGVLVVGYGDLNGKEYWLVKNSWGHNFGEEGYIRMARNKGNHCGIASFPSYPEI
MKP-1 inh: MKP-1 phosphatase inhibitors, primary screen, biochemical, in vitro; 65,000 tested, 0.15% active; Dual specificity protein phosphatase 1 (Homo sapiens), P28562; inhibition, %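 (compounds tested at a single concentration somewhere between 10 and 100 µM)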; recombinant MKP-1, OMFP hydrolysis fluorescence;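 active = inhibition above about 50%, limit read from the data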;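 note: 0% = DMSO max control wells and 100% = wells with enzyme stopped by NaOH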
Target sequence (P28562 whole entry, looked up): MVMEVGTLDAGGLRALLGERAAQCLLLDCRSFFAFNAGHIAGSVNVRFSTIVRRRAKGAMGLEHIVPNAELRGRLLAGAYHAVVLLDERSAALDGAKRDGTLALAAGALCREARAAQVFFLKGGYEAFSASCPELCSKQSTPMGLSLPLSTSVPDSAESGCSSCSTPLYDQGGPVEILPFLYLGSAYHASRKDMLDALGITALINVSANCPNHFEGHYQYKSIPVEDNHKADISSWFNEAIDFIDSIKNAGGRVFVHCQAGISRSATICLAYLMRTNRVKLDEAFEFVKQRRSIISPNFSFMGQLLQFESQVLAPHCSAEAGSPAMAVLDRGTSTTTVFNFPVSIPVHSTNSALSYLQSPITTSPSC
CatB mix inh: cathepsin B inhibitors from pooled compounds, primary screen, biochemical, compound mixtures, AMC fluorescence; P07858; Purified cathepsin B, AMC dipeptide fluorescence; AID 488, 2006; inhibition, %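 (ten-compound pools at 5 µM per compound and 50 µM total)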; 62,000 tested, 0.06% active; in the data active = inhibition above about 22%, passing the limit was not always enough;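 note: 0% = enzyme without compound and 100% = no enzyme blank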
Redox 05 DTT: redox cycling H2O2 generation, 0.5 mM DTT, dose response, artefact control, biochemical, Cdc25B catalytic domain; shares compounds with Cdc25B block; cell-free redox cycling H2O2 generation; EC50, µM; 30 tested, 50% active; AID 682, 2007; in the data active = EC50 below about 30 µM
Redox H2O2 1DTT: redox cycling H2O2 generation, 1 mM DTT, dose response, artefact control, biochemical, 1.0 mM DTT, Cdc25B catalytic domain; EC50, µM; shares compounds with Cdc25B block; AID 683, 2007; 30 tested, under 10 active; cell-free redox cycling H2O2 generation; in the data active = EC50 below about 50 µM
Redox H2O2: redox cycling hydrogen peroxide production, dose response, artefact control, biochemical, probe assessment; shares compounds with MKP-1 inh; Redox cycling H2O2 generation, DTT, phenol red/HRP; EC50, µM; 60 tested, under 10 active; call rule not given here
An asterisk follows results filed as active; i = inactive; x = no result shown. A selection: hits, their analogues and other compounds. The true share with any hit is near 0.57%.

SMILES	Cdc25B block	CatL block	CatB block	CatS block	MKP-1 inh	CatB mix inh	Redox H2O2	others
Nc1cccc2cnccc12	81.3*	2.7	7.6	20.2	6.4	10.9	x	Redox 05 DTT=>50;Redox H2O2 1DTT=>50
CCOc1cc(/C=C(/C#N)c2ccc(F)cc2)ccc1OCc1ccc(C(=O)O)o1	-4.0	14.9	6.9	2.1	53.8*	3.2	>50
O=C(Nc1cccc(NC(=O)c2ccc(Br)o2)n1)c1ccc(Br)o1	-0.6	5.7	1.3	0.9	21.9	2.7	x
O=C(NCc1ccco1)C(c1cccs1)N(Cc1ccccc1)C(=O)Cn1nnc2ccccc21 (stereo unspecified)	8.2	7.0	4.0	13.8	14.2	5.6	x
Cc1ccc(C)n1-c1cccc(C(=O)O)c1	21.0	22.6	-0.6	21.8	50.2*	10.7	>50
Cc1ccnc2nc(C(=O)N3CCN(S(=O)(=O)c4ccccc4)CC3)nn12	-16.0	21.9	1.8	3.7	2.7	-1.8	x
Cn1c(=O)[nH]c(=O)c2c1nc(N1CCC(Cc3ccccc3)CC1)n2Cc1ccccc1	-11.1	1.3	-1.5	2.9	6.1	1.6	x
COc1cccc2c1NC(C(=O)O)C1CC=CC21 (stereo unspecified)	50.9*	-5.0	-0.7	0.2	42.2	1.9	x	Redox 05 DTT=>50;Redox H2O2 1DTT=>50
N#Cc1cccc2cnccc12	6.1	-9.5	-0.5	-0.2	3.9	0.5	x
Cc1nc(NCCCn2ccnc2)c2ccccc2n1	-3.9	21.7	-0.3	4.2	6.6	5.8	x
COC(=O)Nc1ccc2c(c1)ncn2C1CCCCC1	12.7	3.6	4.0	2.3	3.2	1.1	x
Cc1c(N=CC=Nc2c(C)n(C)n(-c3ccccc3)c2=O)c(=O)n(-c2ccccc2)n1C	0.9	x	x	0.1	6.1	1.2	x
[O-]/[N+](=C\c1ccc(OC(F)F)cc1)c1ccccc1	72.8*	3.3	3.3	-25.2	64.9*	1.9	>50	Redox 05 DTT=>50;Redox H2O2 1DTT=>50
Cc1ccc(CN(C(=O)Cn2nnc3ccccc32)C(C(=O)NCc2ccco2)c2cccs2)cc1 (stereo unspecified)	0.5	5.9	3.6	11.9	33.6	23.3*	x
CCOCCOC(=O)CCSc1n[nH]c(=O)[nH]c1=O	-8.7	-0.6	-1.8	6.2	-1.4	2.5	x
COC(=O)c1ccc(COc2ccc(C3C4=C(CCCC4=O)Nc4onc(C)c43)cc2)cc1 (stereo unspecified)	6.2	-1.6	2.1	11.8	5.5	2.4	x
N#Cc1c(NC(=O)c2ccc(Br)o2)n(-c2ccccc2)c2nc3ccccc3nc12	8.4	-19.8	1.0	3.9	22.7	8.7	>50
O=C1c2ccccc2-c2onc3ccc(NCCCn4ccnc4)c1c23	6.3	27.7	3.3	21.2	25.4	-3.7	>50
Cc1ccc(-c2csc(NC(=O)c3ccno3)n2)cc1	23.5	14.5	3.5	16.8	53.1*	2.2	>50
CC(=O)Nc1cc(OC(C)=O)c2nonc2c1OC(C)=O	100.4*	-9.5	-1.8	-4.5	-17.0	6.7	x	Redox 05 DTT=3.89*;Redox H2O2 1DTT=13.6*
CCc1ccccc1NC(=O)CN1C(=O)C2CCCN2c2ncc(Cl)cc21 (stereo unspecified)	-5.5	5.8	6.6	-1.5	4.2	4.0	x
Cc1ccc2c(c1)C1C=CCC1C(C(=O)O)N2 (stereo unspecified)	51.4*	8.0	0.7	43.5	20.0	42.5	x	Redox 05 DTT=>50;Redox H2O2 1DTT=>50
Cc1ccc(/C=C/C2=Cc3c(sc(NC(=O)CSc4n[nH]c(N)n4)c3C#N)C(C)(C)C2)o1	33.7	8.2	-0.7	4.9	68.7*	-0.2	>50
Cc1ccc2cc3cc(C(=O)NCCN4CCOCC4)oc3nc2c1	-4.0	-44.8	-8.4	0.2	-1.9	7.4	x
CCCCN(CCCC)Cc1ccc(N)cc1	-25.3	3.6	-2.3	4.7	-4.6	1.4	x
SMILES	Cdc25B block	CatL block	CatB block	CatS block	MKP-1 inh	CatB mix inh	Redox H2O2	others
Cc1cccc(N2CCN(C(=O)Cc3c(C(=O)O)[nH]c4ccc(Cl)cc34)CC2)c1C	1.5	4.4	-2.7	2.1	52.6*	5.5	>50
COc1ccc(OC)c(NS(=O)(=O)Cc2ccccc2)c1	-6.4	72.9*	12.2	7.5	14.1	2.5	x
CC(C)Oc1ccc(/C(O)=C2/C(=O)C(=O)N(CCN(C)C)C2c2ccco2)cc1 (stereo unspecified)	3.9	7.7	2.5	-0.7	-19.2	-2.3	x
COc1ccc2noc3c2c1C(=O)c1ccccc1-3	96.6*	2.2	-4.4	5.3	79.2*	2.0	>50	Redox 05 DTT=26.8*;Redox H2O2 1DTT=>50
N#C/C(C(=O)N1CCOCC1)=C1/SC(Cc2ccccc2)C(=O)N1c1ccccc1 (stereo unspecified)	2.5	1.5	-0.8	-4.2	0.0	-0.1	x
C1=CC2c3ccccc3NC(c3ccncc3)C2C1 (stereo unspecified)	4.1	x	-2.8	4.1	-14.2	3.2	x
Cc1nn(Cc2ccccc2)c(C)c1NC(=O)CCC(=O)O	-30.1	12.5	8.9	11.2	1.3	2.3	x
CCOC(=O)c1sc(NC(=O)CSc2n[nH]c(-c3ccccc3)n2)c(C#N)c1C	6.0	-2.5	-2.7	4.4	12.5	7.1	x
[O-]/[N+](=C/c1ccc(F)cc1)c1ccccc1	47.7	10.7	2.6	4.9	82.1*	0.1	>50
O=C1C(C2=C(O)c3ccccc3C2=O)=Nc2ccccc21	23.3	x	5.5	7.7	91.2*	-0.2	>50
O=C(Nc1ccc2snnc2c1)N1CCSCC1	x	10.4	1.7	-25.1	-6.3	-6.0	x
[O-]/[N+](=C\c1ccncc1)c1ccccc1	63.9*	15.6	1.7	-0.9	64.0*	3.2	i	Redox 05 DTT=>50;Redox H2O2 1DTT=>50
CCCCCOC(=O)C1[C@H]2C(=O)N(c3ccccc3CC)C[C@]23C=C[C@H]1O3 (stereo partly specified)	-0.6	-5.0	7.6	-12.7	-3.9	2.3	x
CCCOc1ccc(C2C(C#N)=C(N)Oc3nc[nH]c(=O)c32)cc1OC (stereo unspecified)	-18.6	-11.1	-4.3	0.1	2.5	-1.1	x
COC(=O)c1ccccc1NC(=O)CN1C(=O)C2CCCN2c2ncc(Cl)cc21 (stereo unspecified)	4.7	-6.6	-4.1	-3.3	50.2*	3.6	>50
Cc1c(N=c2c(=O)c3ccccc3c2=O)c(=O)n(-c2ccccc2)n1C	98.4*	22.2	x	7.6	88.2*	6.3	>50	Redox 05 DTT=13.2*;Redox H2O2 1DTT=41.4*
